In the library only some 3.4% were active in any assay of this set; here they are far more common.
TEAD-YAP inh: TEAD-YAP interaction inhibition; HEK-TIYL cells, TEAD-Gal4/YAP UAS-luciferase luminescence; inhibition, % at 9.12 µM; hit rate 1.4% among 640,000; in the data active = inhibition above about 32%;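 note: 0% = median of test compound wells and 100% = reference inhibitor wells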
FBW7 act: activators of human E3 ligase FBW7. hit rate 0.13% among 650,000. normalized activity (activation), % at 26.1 µM. AlphaScreen FBW7–phospho-cyclin E peptide binding, activator screen. AID 1259310; in the data active = normalized activity above about 1.9%;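 note: purified mutant Fbw7 with reduced substrate affinity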
MITF primary: inhibitors of human MITF; O75030; AlphaScreen MITF homodimerization, bead proximity signal; inhibition, % at 2.6 µM; hit rate 0.91% among 650,000; AID 1259374; in the data active = inhibition above about 50%;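 note: 0% = vehicle wells with protein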
Target sequence (O75030 whole entry, looked up): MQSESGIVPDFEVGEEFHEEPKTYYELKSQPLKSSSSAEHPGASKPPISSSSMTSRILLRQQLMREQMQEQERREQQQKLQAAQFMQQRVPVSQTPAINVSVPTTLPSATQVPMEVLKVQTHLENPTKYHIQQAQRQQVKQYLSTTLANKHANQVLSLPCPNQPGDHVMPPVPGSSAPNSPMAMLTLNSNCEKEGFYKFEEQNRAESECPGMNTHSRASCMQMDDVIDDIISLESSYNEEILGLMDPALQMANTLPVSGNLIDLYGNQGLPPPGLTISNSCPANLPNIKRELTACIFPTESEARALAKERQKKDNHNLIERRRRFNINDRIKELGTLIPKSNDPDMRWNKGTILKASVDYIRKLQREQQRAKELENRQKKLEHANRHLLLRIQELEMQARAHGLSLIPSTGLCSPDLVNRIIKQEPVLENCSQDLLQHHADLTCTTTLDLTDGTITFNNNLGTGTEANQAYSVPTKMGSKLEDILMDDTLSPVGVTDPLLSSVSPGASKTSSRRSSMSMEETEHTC
GPR151 activ: activates the human receptor GPR151; Q8TDV0; PathHunter beta-arrestin GPR151 cells, luminescence; activation, % at 11.2 µM; hit rate 1% among 650,000; AID 1508602; in the data active = activation above about 4.9%;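 note: 0% = median of compound wells and 100% = cells with positive control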
An asterisk follows results filed as active; / = no result shown.

SMILES	TEAD-YAP inh	FBW7 act	MITF primary	GPR151 activ
CCn1c(C)cc(/C=C/c2oc3ccccc3[n+]2CC)c1C	-6	0	19	-2
CCCNC(=O)c1cc(N2CCN(Cc3ccc4c(c3)OCO4)CC2)nc2ccccc12	-9	0	-4	0
CCN(c1ccccc1)S(=O)(=O)c1ccc(OC)c(N)c1	52*	0	-7	-1
Cc1ccc(NC(=O)CN(C)C(=O)COc2ccc(C#N)cc2)cc1	4	0	8	0
COc1ccc(-c2cnnc(NCc3cnc(C)cn3)n2)cc1	0	0	8	1
COc1ccc(/C=N/Nc2ncccc2[N+](=O)[O-])c(OC)c1	69*	-1	13	-9
Cc1cc(C)nc(/N=C(\N)Nc2cc(Cl)ccc2C)n1	5	0	7	-2
Oc1ccccc1N1CCN(c2ncnc3sccc23)CC1	56*	0	0	-2
O=C(Cn1c(=O)n(C2CCCC2)c(=O)c2ccccc21)NCc1ccco1	1	0	3	0
CN(C)CCCN1C(=O)C(=O)/C(=C(\O)c2ccccc2)C1c1ccc(Cl)cc1 (stereo not given)	9	1	7	-1
CCOC(=O)c1sc(-c2ccccc2)cc1NC(=O)c1cc2ccccc2cc1OC	-20	0	-11	-1
N#CC(Nc1ccc(C(F)(F)F)cc1)c1ccco1 (stereo not given)	-12	0	-1	1
COC(=O)c1[nH]c2c(c1C)C(=O)CC(c1cc(OC)ccc1OC)C2 (stereo not given)	46*	0	-5	0
COc1ccc2cc(-c3cc(C(=O)N4CCN(CCO)CC4)c4ccccc4n3)ccc2c1	70*	0	-1	-1
Oc1ccc(CCNc2nc(Nc3ccc(N4CCOCC4)cc3)nc3c2ncn3-c2ccsc2)cc1	42*	0	19	-2
Cc1cccc(C(=O)Nc2nnc(C(C)C)s2)c1[N+](=O)[O-]	-21	0	10	-2
COc1ccc(OCC(=O)N/N=C/c2ccc(O)c(OC)c2)cc1	11	0	3	3
COc1ccc2c(c1)N(C)/C(=C/c1cccc[n+]1C)S2	77*	0	12	-1
c1csc(CCNc2ncnc3sc4c(c23)CCC4)c1	37*	0	21	2
CCOCCn1cnc2sc(C(=O)Nc3cnc4ccccc4c3)c(C)c2c1=O	79*	0	14	1
CC(C)N(CCNc1nc(-c2cccc(N)c2)nc2c1ncn2C(C)C)C(C)C	53*	0	-7	1
CCOC(=O)c1cc(-c2ccc(N(CC)CC)cc2)no1	-58	5.3*	11	0
Cc1oc(C)c2c(=O)cc(-c3ccc(O)c(O)c3)cc(O)c12	4	-1	87*	0
O=C(N/N=C/c1ccccc1I)c1ccncc1	15	1	20	-1
COc1ccc(C(=O)N2CCN(Cc3ccc(OC)c(Br)c3)CC2)cc1	4	1	43	-2
SMILES	TEAD-YAP inh	FBW7 act	MITF primary	GPR151 activ
Cc1cccc(-n2ncc3c(N4CCC(C)CC4)ncnc32)c1	24	0	-7	2
O=C1NC(=O)N(Cc2ccco2)C(=O)/C1=C\c1ccc(-c2ccc([N+](=O)[O-])cc2)o1	-6	0	75*	0
O=C(O)c1ccc(N/N=C/c2c(F)cccc2Cl)cc1	36*	0	2	-8
N#CC1=C(N)C(C#N)(C#N)C(c2ccccc2)C2CCCC=C12 (stereo not given)	7	1.9*	10	2
O=C(N/N=C/c1ccc(O)cc1O)c1ccc(Br)cc1	42*	0	37	-1
Cc1ccc2c(c1)sc1nc(-c3cc4ccccc4oc3=O)cn12	66*	0	-3	0
O=C(NC1CC1)c1ccc(-c2nc(NCCCN3CCCC3=O)c3ncn(-c4ccsc4)c3n2)cc1	42*	0	17	1
O=C(Nc1cccc(C(F)(F)F)c1)c1cc([N+](=O)[O-])ccc1Cl	52*	1	22	3
CCOc1ccc(NC(=O)c2cnn3ccccc23)cc1	94*	1	10	-6
Nc1ccc2nc(-c3ccc([N+](=O)[O-])cc3)[nH]c2c1	-13	0	3	-5
N#Cc1cc2c(cc1NC(=O)c1cc([N+](=O)[O-])ccc1N1CCOCC1)OCO2	36*	0	15	-2
CCOC(=O)c1ccc2c(c1)C1C=CCC1C(C(=O)O)N2 (stereo not given)	4	0	76*	1
COc1ccc(N2C(=O)CN(Cc3ccoc3)CC2(C)C)cc1	-1	1	6	0
Cc1c(NC(=O)c2cc(-c3ccccc3)nc3ccccc23)c(=O)n(-c2ccccc2)n1C	33*	0	-3	0
COc1cc2nc(Oc3ccccc3)nc(Nc3cc(OC)c(OC)c(OC)c3)c2cc1OC	56*	0	10	5
O=C(CSc1ccsc1[N+](=O)[O-])Nc1cc(F)ccc1F	32*	0	49	1
C=CCSc1nc2c(c(=O)[nH]c(=O)n2C)n1Cc1ccccc1Cl	-3	0	4	1
Cc1ccc(S(=O)(=O)c2c(O)cc(C)c(NS(=O)(=O)c3ccc(Br)cc3)c2C)cc1	1	0	63*	-1
Cc1csc(SCc2cccc(S(=O)(=O)N(C)C)c2)n1	-4	1	-2	-1
Cc1cc(C)c2nc3s/c(=C\c4cc([N+](=O)[O-])ccc4OCc4ccc(Cl)cc4Cl)c(=O)n3c2c1	3	0	17	0
Cc1sc2ncnc(NCCc3ccc(S(N)(=O)=O)cc3)c2c1C	37*	0	-1	1
COc1ccc(OC)c(CN2CCN(C(=O)c3cc(OC)c(OC)c(OC)c3)CC2)c1	16	0	36	1
CCOC(=O)c1c(C)oc2c1c1c(c3ccccc32)OCN(C(C)c2ccccc2)C1 (stereo not given)	-98	0	-2	-1
Cc1ccccc1-n1c(C)cc(/C=C2/C(=N)N3C=CSC3=NC2=O)c1C	97*	0	-4	-1
CCC(=O)Nc1nc2c(Cl)ccc(Cl)c2s1	-5	0	-8	3
SMILES	TEAD-YAP inh	FBW7 act	MITF primary	GPR151 activ
Cc1nn(S(=O)(=O)c2ccc3ccccc3c2)c(C)c1Br	9	0	-4	0
COc1ccccc1NC(=O)C1CC(=O)OC1(C)C (stereo not given)	1	1	3	0
CC(=C\c1ccco1)/C=C1/SC(=S)N(CC(=O)O)C1=O	-5	-1	54*	0
O=c1c(-c2ccc(Cl)cc2)c(N2CCN(c3ccccc3F)CC2)c1=O	42*	0	17	1
Cc1ccc(C(=O)Nc2ccc(Br)cn2)cc1[N+](=O)[O-]	-61	0	-7	0
Cc1ccc(C)c(Nc2cc(C)nc(-c3ccccc3O)n2)c1	41*	0	-10	0
O=C(CCCCCN1C(=O)c2ccccc2C1=O)Nc1ccc2c(c1)OCO2	11	0	-5	0

Bioassay records: PubChem, The Scripps Research Institute Molecular Screening Center
